Measured values reported in PubChem BioAssay (NCI).
This is part of a sample that, as a whole, favours compounds with a hit. Of some 83,000 tested, about 20% had one in any assay.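 Growth was measured after 48 h exposure to one concentration of compound in 96-well plates. Values under 10 count as active.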 A number with no mark means an inactive call. Active and inactive are the calls of the source.

What follows are molecules tested on HS 578T breast (assay: NCI-60 one-dose screen, 48 h (100 = growth as untreated, 0 = no growth, -100 = all killed)). Details: 10 µM unless noted.

| Compound | growth |
| --- | --- |
| CCOc1ccc(NC(=O)Nc2cc(C(C)C)ccc2C)cc1 | 4.79% (active) |
| NS(=O)(=O)c1ccc(-n2nc(-c3ccc(Cl)cc3)ccc2=O)cc1 | 88.2% |
| COC(OC)C1(c2ccccc2)NC(=O)NC1=O (stereo unspecified) | 111% |
| CC1=C[S+](c2ccccc2)c2cccc3cc4ccccc4c1c23 (stereo unspecified) | 69.5% |
| O=C(Nc1ccccc1F)Nc1ccccc1Cl | 103% |
| O=C(C[n+]1ccccc1Cl)c1ccc2c(c1)CCCC2 | 111% |
| COc1cc(-c2nc3sc(C)cn3c2/C=C2\C(=O)Nc3ccccc32)c(Br)c(OC)c1OC | 15.7% |
| CC1(C)N=C(N)N=C(N)N1c1cccc(CCCCc2ccccc2)c1 | 66.5% |
| COc1ccc(/C=C2\CS(=O)(=O)C/C(=C\c3ccc(OC)cc3)C2=O)cc1 | 48% |
| CN1CCN(CC(O)COc2c(Br)c(Br)c(Br)c3c2OC(C)(C)C3)CC1 (stereo unspecified) | 55.5% |
| CC1(C)N=C(N)N=C(N)N1c1ccc(OCC(=O)Nc2ccccc2)c(Cl)c1 | 97.7% |
| COc1ccc2c(c1)nnc1c3cccnc3[nH]c21 | -24.5% (active) |
| Nc1ccc(S(=O)(=O)Nc2cc(I)cc(I)c2)cc1 | 117% |
| Nc1nc2ccc(CNc3ccc(C(=O)NC(CC(=O)O)C(=O)O)cc3)cc2c(=O)[nH]1 (stereo unspecified) | 97.5% |
| Cc1cn(C2CC(F)C(CO)O2)c(=O)[nH]c1=O (stereo unspecified) | 133% |
| CN(C)C(=O)Nc1nc2cc(Cl)c(Cl)cc2[nH]1 | 50.8% |
